Assay results taken from PubChem BioAssay AID1347076 (National Center for Advancing Translational Sciences (NCATS), 2019).
The campaign covered roughly 400,000 compounds. About 13,000 (3.2%) were called active. Another 18% or so got no clear call; they are omitted. The full list was thinned out, with actives kept by preference. Unmarked numbers belong to inactive results. The call rests on the fitted dose curve; in most records, active means well fitted cell-killing curve with a large enough effect; inconclusive means small, poorly fitted or top-dose-only effect, or effect the other way; inactive means flat fitted curve, though single readings scatter.

assay: qHTS assay for MDR1-selective chemotherapeutics: Primary screen using the drug-selected MDR subline cells KB-V1; conditions: KB-V1 MDR cells viability, CellTiter-Glo, 72 h; series mostly up to 46.1 µM; activity change, negative = cytotoxicity: at the top concentration; further: nearly all actives have a fitted effect of over 60% in size
Outline: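 Luminescent ATP read-out (CellTiter-Glo, 10 min) measures survival of drug-selected KB-V1 MDR cells after 72 h, 37 degrees C compound exposure. Medium: phenol-red-free DMEM, 10% FBS. Values from fitted concentration-response curves.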
On the % scale 0 is the no-effect control and ±100 the full control effect; potency means the concentration at half of the fitted maximal effect.

Compared with `Cc1ccc2nc(COc3cccc(NC(=O)c4cccc(Cl)c4)c3)cc(=O)n2c1`, `CC(=O)NCCNC(=O)c1cc(-c2cccc3ccccc23)nc2ccccc12` is lower in “activity change, negative = cytotoxicity” value: -2.75% for the first, -9.24% for the second.

Compared with `O=C(c1cnn(-c2ccc(Cl)cc2)c1)c1ccccc1O`, `COc1ccc(C(=O)Cc2cnn(-c3ccccc3)c2)c(O)c1` is higher in “activity change, negative = cytotoxicity” value: -26.8% for the first, 6.65% for the second.

First: Cc1ccc(-c2cc(-c3coc4ccccc4c3=O)c3c(n2)-c2cc(Cl)ccc2OC3)cc1
Second: O=C1N(Cc2ccccc2)c2ccc(Cl)cc2C1(O)c1c[nH]c2ccccc12 (stereo not given)
The “activity change, negative = cytotoxicity” value of the first is higher: 23.8% for the first, 15.1% for the second.

First: Cc1cc(C)c(S(=O)(=O)NN=C2c3ccccc3[C@H]3Cc4csc[n+]4[C@@H]23)c(C)c1
Second: CCOc1ccccc1CNS(=O)(=O)c1cc(-c2cc(C)no2)ccc1C
The “activity change, negative = cytotoxicity” value of the first is higher: 0% for the first, -25.9% for the second.

First: C[C@H](CO)N1C[C@H](C)[C@@H](CN(C)C(=O)c2cccc(F)c2)Oc2cc(-c3cncnc3)ccc2S1(=O)=O
Second: COc1ccc(CCNS(=O)(=O)c2cc(-c3cc(C)no3)ccc2C)cc1OC
The “activity change, negative = cytotoxicity” value of the first is lower: -5.26% for the first, 14.1% for the second.

First: O=C(NCCOc1ccccc1)c1ccccc1F
Second: Cc1c(C(=O)NCc2ccccc2)cnn1-c1ccccc1
The “activity change, negative = cytotoxicity” value of the first is higher: -0.571% for the first, -2.59% for the second.

Compared with `COc1ccccc1N1CCN(C(=O)c2cc(=O)c3cc(C)ccc3o2)CC1`, `COc1ccccc1N1CCN(C(=O)c2c(-c3c(Cl)cccc3Cl)noc2C)CC1` is higher in “activity change, negative = cytotoxicity” value: -19.3% for the first, 0% for the second.

First: O=C(Nc1ccc2c(c1)OCCO2)C1c2ccccc2OCC(=O)N1Cc1ccccn1 (stereo not given)
Second: CC(=O)Nc1nonc1-c1nc2ccccc2n1Cc1ccccn1
The “activity change, negative = cytotoxicity” value of the first is higher: 0% for the first, -6.93% for the second.

First: Cc1ccc(C(=O)N[C@H](C(=O)N2CCN(c3ncccn3)CC2)C(C)C)cc1
Second: O=C(NCCS(=O)(=O)N1CCN(c2ccccc2)CC1)c1cc(=O)c2ccccc2o1
The “activity change, negative = cytotoxicity” value of the first is higher: -6.89% for the first, -16.5% for the second.

First: CC(=O)Cn1cnc2c(cnn2-c2ccccc2)c1=O
Second: Cc1nn(-c2ccccc2)c(C)c1/C=N/NC(=O)CSc1nc2ccccc2c(=O)n1-c1ccccc1
The “activity change, negative = cytotoxicity” value of the first is higher: 2.75% for the first, -1.83% for the second.

First: COc1ccc(OC)c(NC(=O)CN(C)CCOc2ccc(Br)cc2)c1
Second: COc1ccc(Cl)cc1NC(=O)CCS(=O)(=O)c1ccc(Br)cc1
The “activity change, negative = cytotoxicity” value of the first is higher: -8.21% for the first, -12.7% for the second.

Going from `CCCCCCN1CCN(C2CN(Cc3cn(CCCCCC)nn3)S(=O)(=O)C2)CC1` (stereo not given) to `CCc1nc2ccc(C(=O)N3CCN(S(=O)(=O)CC)CC3)cn2c1N(C=O)CCC(C)C`, the “activity change, negative = cytotoxicity” value rises from -17.4% to -1.32%.

Compared with `COc1ccc(-c2nc3ccc(Br)cn3c2Cc2ccc(C)cc2)cc1OC`, `CCn1c(C(O)c2cc(OC)ccc2OC)nc2ccccc21` (stereo not given) is lower in “activity change, negative = cytotoxicity” value: 11.7% for the first, 0% for the second.

Compared with `CN(C)CCNC(=O)Nc1cccc(Cl)c1Cl`, `Cc1ccc(S(=O)(=O)N2CCCCC2)cc1NC(=O)CCNC(=O)c1ccccc1Cl` is higher in “activity change, negative = cytotoxicity” value: -2.58% for the first, -2.44% for the second.

Going from `CCOC(=O)C1CCCN(C(=O)c2cc(-c3cccs3)oc2C)CC1` (stereo not given) to `C/C(=N\NC(=O)COc1c(C)cccc1C)c1cccs1`, the “activity change, negative = cytotoxicity” value falls from -0.946% to -15.3%.

Compared with `CCOc1ccc(-c2nonc2NC(=O)c2oc3ccc(C)cc3c2C)cc1OCC`, `Cc1cc(C)nc(NS(=O)(=O)c2ccc(NC(=O)c3cc(=O)c4ccc(C)c(C)c4o3)cc2)n1` is higher in “activity change, negative = cytotoxicity” value: 4.56% for the first, 10.1% for the second.

First: OCCC#Cc1ccc(N2C(c3ccsc3)=Cc3ccc(F)cc3C2c2c[nH]c3ccccc23)cc1 (stereo not given)
Second: O=c1c2ccccc2n(Cc2cccc(Cl)c2)c(=O)n1Cc1ccccc1
The “activity change, negative = cytotoxicity” value of the first is lower: -2.8% for the first, 0% for the second.

Going from `CC1(C(=O)NS(=O)(=O)Cc2cccc(Cl)c2)CCN1C(=O)Cc1ccc(Cl)cc1Cl` (stereo not given) to `O=C(CCN1CCCCC1)Nc1ccc(F)c(F)c1`, the “activity change, negative = cytotoxicity” value falls from 3.11% to -4.41%.

First: CCCCCCCNc1ccc(/C=C/c2ccnc3ccccc23)cc1
Second: CSc1ncnc2c1ncn2CCCNCc1ccco1
The “activity change, negative = cytotoxicity” value of the first is lower: -14.4% for the first, -0.21% for the second.

First: Cc1cc(-c2csc(N)n2)c(C)n1Cc1ccccc1
Second: CSc1ncnc2c1ncn2CCCNCC1CCCCC1
The “activity change, negative = cytotoxicity” value of the first is higher: -1.04% for the first, -20.3% for the second.

For `Cc1cc(O)cc(O)c1C(=O)Cc1cnn(-c2ccccc2)c1`, the Potency was 16.4 µM (active).
With `COc1ccccc1N1CCN(C(=O)c2cc(=O)c3cc(C)cc(C)c3o2)CC1` the Potency was 0.206 µM (active).
For `O=C(Cn1cnc2c(cnn2-c2ccccc2)c1=O)NCc1ccccc1`, the Potency was 5.17 µM (active).
For `COc1ccc(Br)cc1CN(C)CC(=O)Nc1cc(Cl)cc(Cl)c1`, the Potency was 7.31 µM (active).
With `CN(C)CCNC(=O)c1ccc(Cl)c2cc3ccccc3nc12` the Potency was 2.06 µM (active).
In the case of `C/C(=N\NC(=O)CSc1nc2ccccc2c(=O)n1-c1ccccc1C)c1cccs1`, the Potency is reported as 2.31 µM (active).
With `COc1ccc(C)c(Cn2c(-c3nonc3N)nc3ccccc32)c1` the Potency was 2.31 µM (active).
In the case of `COc1ccc(CNS(=O)(=O)c2cc(-c3cc(C)no3)ccc2C(C)C)cc1`, the Potency is reported as 13 µM (active).
With `Nc1cc(=O)n(Cc2ccccc2)c(=O)n1Cc1ccccc1` the Potency was 18.4 µM (active).
In the case of `CSc1ncnc2c1ncn2CC(=O)C1CCC2C3CCC4=CC(=O)CCC4(C)C3CCC12C` (stereo not given), the Potency is reported as 23.1 µM (active).
